Compound activity: PubChem BioAssay, SRMLSC
Compounds with a hit are over-represented: about 6.8% of the library has one in this group of screens.
Spn DPM-DC inh = blocks S. pneumoniae diphosphomevalonate decarboxylase | purified DPM-DC, PK/LDH coupled NADH fluorescence | calls only at 10 µM | hit rate 0.49% among 65,000 | AID 556;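 active = the 320 compounds with the highest percent inhibition in the single-dose primary screen, excluding strongly autofluorescent ones, cut at about 32% in these data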;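 note: kinetic rate of NADH fluorescence loss reporting ADP formed by the decarboxylase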
Abs 340nm = compounds absorbing at 340 nm | compound absorbance at 340 nm, fold over control | fold change at 10 µM | 65,000 tested, under 10 active;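 active = at 10 µM dose, initial 340 nm absorbance at least 2 fold that of control wells; inactive = change under 2 fold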;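 note: initial absorbance extrapolated from kinetic A340 decline of NADH oxidation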
Fluor 339 460 = intrinsic fluorescence of library compounds, ex339/em460 – biochemical, MLSMR library, data from DPM-DC assay, artefact control, profiling panel. compound autofluorescence, ex339/em460 nm, NADH buffer; hits give high values; 1 = no-compound wells, NADH background. fluorescence fold increase at 10 µM. hit rate 5.5% among 65,000. AID 709;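 active = at 10 µM, mean starting fluorescence two-fold or more over control wells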;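 note: signal is the first read of a kinetic run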
Spn PMK inh = S. pneumoniae PMK inhibition; purified PMK, PK/LDH-coupled NADH absorbance 340 nm; inhibition, % at 10 µM; hit rate 0.49% among 65,000; AID 539;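 active = top-ranked compounds by inhibition in the single 10 µM screen, taking a fixed number of the strongest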
NADH enzymes = inhibition of NAD/NADH coupling enzymes, library profiling | coupled PK/LDH NADH assays, four targets | IC50, µM (series often up to 10 µM) | hit rate 0.02% among 65,000;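 active = single-dose screening hits from any of four coupled enzyme assays that gave an IC50 when retested across doses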;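 note: the DPM-DC format reads NADH fluorescence rather than 340 nm absorbance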
MK inhibit = blocks S. pneumoniae mevalonate kinase; inhibition, % at 10 µM; purified MK, PK/LDH-coupled NADH absorbance 340 nm; hit rate 0.48% among 65,000; AID 555;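 active = ranked among the strongest by inhibition in the single 10 µM screen, a fixed top-ranked set picked for dose follow-up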
Each line names hits and unclear results; the compound was inactive in the other large screens.

Cn1c2c(c3ccccc31)CC/C2=N\O	none
COc1ccccc1C1c2c(oc3ccc(Cl)cc3c2=O)C(=O)N1c1cc(C)on1 (stereo not given)	none
O=C(C1COc2ccccc2O1)N1CCc2ccccc21 (stereo not given)	none
COc1ccc(-c2ccc(-c3nnc(-c4cc(OC)ccc4OC)o3)cc2)cc1	Fluor 339 460 3.7 (not shown: Spn DPM-DC inh)
CNc1oc(-c2ccccc2Cl)nc1C#N	none
COc1ccc(-c2nnc(NC(=O)c3cc(Cl)ccc3Cl)o2)cc1	none
COc1ccc(-c2nc(C#N)c(NCCN(C)C)o2)cc1	Fluor 339 460 2.1 (not shown: Spn DPM-DC inh)
CCOC(=O)N1CCN(C(=O)c2cccn3c(=O)c4sccc4nc23)CC1	Fluor 339 460 2.5 (not shown: Spn DPM-DC inh)
Cc1ccc2cc(CN(CC3CCCO3)S(=O)(=O)c3cccc4nsnc34)c(=O)[nH]c2c1 (stereo not given)	none
COc1ccc(S(=O)(=O)C(C#N)c2nc3ccccc3nc2N2CCCCC2)cc1 (stereo not given)	none
CN1CC=C2C(C#N)=C(N)C(C#N)(C#N)C(CCc3ccccc3)C2C1 (stereo not given)	Fluor 339 460 2
CC1(C)Cc2nc(NCCCO)c(C#N)cc2CO1	Fluor 339 460 2.4 (not shown: Spn DPM-DC inh)
O=C(NCc1ccco1)c1cccn2c(=O)c3sccc3nc12	Fluor 339 460 2.5 (not shown: Spn DPM-DC inh)
O=C(O)c1cc(Cl)c2ccccc2c1O	Fluor 339 460 3.8 (not shown: Spn DPM-DC inh)
CCOC(=O)N1CCC(NC(=O)CN2C(=O)CCSc3ccccc32)CC1	none
Cc1ccccc1OCCNC(=O)CNC(=O)c1ccccc1O	Fluor 339 460 3.7 (not shown: Spn DPM-DC inh)
COc1cc(OC)c(-c2nn3c(-c4ccco4)nnc3s2)cc1OC	Fluor 339 460 3.4 (not shown: Spn DPM-DC inh)
O=C(O)c1nc2ccccc2nc1C(=O)O	none (no result: MK inhibit)
COC(=O)C(Cc1cncn1COCc1ccccc1)NC(=O)OC(C)(C)C (stereo not given)	none
COc1ccc(OCCNC(=O)c2ccccc2OCC(=O)N2CCCCC2)cc1	none
CN(C(=O)c1cc2nc(-c3ccco3)cc(C(F)(F)F)n2n1)C1CCCCC1	Fluor 339 460 2.2 (not shown: Spn DPM-DC inh)
CCOC(=O)c1ccccc1NC(=O)C1COc2ccccc2O1 (stereo not given)	none
Cc1c(C(=O)NCc2ccc3c(c2)OCO3)sc2nc(-c3ccc(F)cc3)cn12	none
O=C(CSc1nnc2ccccn12)NC(=O)NC1CCCCC1	none
COc1ccc(C(c2nnnn2CC2CCCO2)N2CCN(c3ccccc3)CC2)cc1 (stereo not given)	Spn DPM-DC inh active, Spn PMK inh 77.0, MK inhibit 66.0
CCOC(=O)N1CCN(C(=O)c2ccc3nc4ccsc4c(=O)n3c2)CC1	Fluor 339 460 2.2 (not shown: Spn DPM-DC inh)
CCCOC(=O)/C(C(N)=NCc1ccccc1)=C(\O)OCCC	none
COc1ccc2[nH]c(=O)c(C(c3nnnn3CC3CCCO3)N3CCc4ccccc4C3)cc2c1 (stereo not given)	Fluor 339 460 3
COc1cc2cc(CN(CCCO)S(=O)(=O)c3ccccc3)c(=O)[nH]c2cc1OC	Fluor 339 460 3.89 (not shown: Spn DPM-DC inh)
C=CCn1c(SCC(=O)Nc2cc(C)nn2-c2ccccc2)nnc1C1CCCCC1	none
CCOc1cccc2sc(NC(=O)c3ccc(Br)s3)nc12	Fluor 339 460 2.1 (not shown: Spn DPM-DC inh)
COc1cc(C(=O)N(Cc2cc3ccccc3[nH]c2=O)CC2CCCO2)cc(OC)c1OC (stereo not given)	none
N#Cc1nc(-c2ccco2)oc1NCCCN1CCOCC1	Fluor 339 460 3.6 (not shown: Spn DPM-DC inh)
O=C(CSc1nnc2scc(-c3ccccc3)n12)N1CCN(Cc2ccccc2)CC1	none
CCCCn1c(SCC(=O)Nc2cc(NC(=O)c3ccco3)ccc2C)nc2ccccc2c1=O	none
c1ccc(-n2nnnc2SCc2cn3cccnc3n2)cc1	Fluor 339 460 5.01 (not shown: Spn DPM-DC inh)
O=C(NCc1cccs1)c1cc2ccccc2o1	none
CCCN(CCC)CCCNC(=O)c1cc2c(=O)n(C)c3ccccc3c2n1C	none
CCC(=O)Nc1nnc(Sc2ccc(N(C)C)cc2)s1	Spn DPM-DC inh active
CCN(CC)CCCN1C(=O)C(=O)/C(=C(/O)c2cnn(-c3ccccc3)c2C)C1c1ccncc1 (stereo not given)	none
O=[n+]1c2c(n([O-])c3c1CCCC3)CCCCC2	none
CC(C)=CC(=O)Nc1ccc(Br)cc1	Spn PMK inh active
CCOC(=O)C1CCCCN1C(=O)CCc1c(C)nc2cc(-c3ccccc3)nn2c1C (stereo not given)	none
CCOC(=O)N1CCC(NC(=O)c2cc3c(-c4cccc(OC)c4)nn(C)c3s2)CC1	Fluor 339 460 3.9
O=C1N2CCSC2=NC1(Nc1nccs1)C(F)(F)F (stereo not given)	none
O=C(Nc1ccc2nsnc2c1)c1cccs1	none
Cc1occc1-c1nnc(SCC(=O)N2CCOCC2)n1CCc1ccccc1	none
CCSc1nnc(NC(=O)C2Cc3ccccc3CN2C(=O)c2ccco2)s1 (stereo not given)	none
Cc1c(C)c2ccc(OCC(=O)N(C)C)c(C)c2oc1=O	Fluor 339 460 3.7 (not shown: Spn DPM-DC inh)
COc1ccccc1NC(=O)N(Cc1cc2cc(OC)c(OC)cc2[nH]c1=O)CC1CCCO1 (stereo not given)	Fluor 339 460 2.7
CCOc1ccccc1CN1CCN(S(=O)(=O)CC)CC1	MK inhibit 58.0
COc1cc(NC(=O)c2ccc(-c3ccc(Br)cc3)o2)ccc1NC(=O)C(C)C	Fluor 339 460 3.8 (not shown: Spn DPM-DC inh)
CCn1c(=N)c(C(=O)OC)cc2c(=O)n3ccccc3nc21	Fluor 339 460 3.7 (not shown: Spn DPM-DC inh)
Cc1ccc(-c2cc(C(F)F)nc(N3CCC(C)CC3)n2)cc1	none
O=C(Cn1cc(C(=O)c2cccs2)c2ccccc21)NCc1ccc2c(c1)OCO2	none
CCc1cc2c(=O)c(-c3nc4ccccc4[nH]3)coc2c(CN2CCC(C)CC2)c1O	none
CCOC(=O)c1[nH]c2cc3c(cc2c1NC(=O)CN1CCCCC1C)OCO3 (stereo not given)	Fluor 339 460 2.31 (not shown: Spn DPM-DC inh)
CCc1nc(N2CCCC2)c(C#N)c2c1CCCC2	none
Cc1nc2c(C)cccn2c1/C(O)=C1\C(=O)C(=O)N(CCN(C)C)C1c1ccncc1 (stereo not given)	none
CCCN(CCC)CCCNC(=O)c1cn(CCOC)c(=O)c2c1c1ccccc1n2C	Fluor 339 460 3.5
CCOC(=O)c1sc(=NC(=O)c2cc(OC)c(OC)c(OC)c2)n(C)c1C	Fluor 339 460 4.3 (not shown: Spn DPM-DC inh)
CN(C)c1oc(-c2ccccc2F)nc1C#N	Fluor 339 460 2.4 (not shown: Spn DPM-DC inh)
O=C(OCC(=O)N1CCN(C(=O)c2ccco2)CC1)c1ccccc1OCc1ccc(Cl)cc1	none
CC(C)C(=O)Nc1cccc(-c2nc3ccccc3o2)c1	none
Cc1cc(=O)c2cc(Cl)ccc2[nH]1	none
Cc1ccc(-c2cc(C(F)(F)F)n3ncc(C(=O)NCc4ccco4)c3n2)cc1	Spn DPM-DC inh active
Cc1ccc2nc(N3CCN(C(=O)c4cccs4)CC3)c(C#N)cc2c1	Fluor 339 460 2.44
COc1cc2c(OC)cccc2cc1C(=O)O	Fluor 339 460 2.9 (not shown: Spn DPM-DC inh)
O=C(Cn1nnc(-c2ccncc2)n1)NCCc1ccccc1	none
CC(C)CC(=O)Nc1cccc(-c2nc3ccccc3o2)c1	none
CC(C)COC(=O)NCC12C=CC(O1)C1C(=O)N(c3ccc(Cl)cc3)C(=O)C12 (stereo not given)	Spn PMK inh 25
